Common to all, as to type: functional
Test [1] relates to Plasmodium falciparum. Briefly: GSK_TCMDC: Inhibition of Plasmodium falciparum 3D7 in whole red blood cells, using parasite LDH activity as an index of growth. Test compounds present at 2uM.
For test [2], the system named is Plasmodium falciparum. Briefly: GSK_TCMDC: Inhibition of Plasmodium falciparum Dd2 in whole red blood cells, using parasite LDH activity as an index of growth. Test compounds present at 2uM.
The subject of the next test is HepG2. Briefly: GSK_TCMDC: Percent inhibition of human HepG2 cell line. Test compounds present at 10uM.

Broadly, the Inhibition is the share of the control response that was lost under treatment. Read a high Inhibition as strong suppression. On to `O=C(O)C(F)(F)F.c1cc(CN2CCCCC2)cc(-c2ccc(-c3nc4ccccc4[nH]3)s2)c1`, for which the values for the Inhibition in the test with Plasmodium falciparum [1], with Plasmodium falciparum [2] and in the test on HepG2 were 100%, 100% and 11%, respectively.

With `Cc1cc(Nc2ccc3c(c2)CCC3)n2ncnc2n1`, the Inhibition with Plasmodium falciparum [1] worked out at 86%; in the test on Plasmodium falciparum [2], 48%; in the test on HepG2 it was 4%.

In the case of `Cc1cc(N[C@@H](Cc2ccccc2)C(=O)NCCc2ccccc2)nc(NCCc2cccs2)n1.O=C(O)C(F)(F)F`, the Inhibition with Plasmodium falciparum [1] is 99%; with Plasmodium falciparum [2], 84%; with HepG2, 12%.

With `OC(CNCc1ccccc1OCc1ccccc1)c1cc(Br)cs1` (stereo not given), the Inhibition in the test with Plasmodium falciparum [1] was determined as 97%; in the test with Plasmodium falciparum [2], 88%; in the test on HepG2, 16%.

On to `CN(C)CCCNCc1ccc(-c2ccc(F)c(Cl)c2)o1.Cl`, for which the Inhibition in the test on Plasmodium falciparum [1] came out at 93%; in the test on Plasmodium falciparum [2], 69%; with HepG2 it was 29%.

With `Cl.O=S(=O)(c1ccc(OCc2ccc(Cl)cc2)cc1)c1cc2c(c(-c3ccc(F)cc3)c1)CCN(CC1CC1)CC2`, the values for the Inhibition in the test on Plasmodium falciparum [1], in the test on Plasmodium falciparum [2] and with HepG2 were 84%, 14% and 0%, respectively.

For the compound `CCN(CC)CCN(Cc1ccc(-c2ccc(C(F)(F)F)cc2)cc1)C(=O)Cn1c(CCc2cc(F)cc(F)c2F)nc(=O)c2ccccc21.O=C(O)C(O)C(O)C(=O)O`, the Inhibition came out at 100% with Plasmodium falciparum [1], 77% with Plasmodium falciparum [2] and 36% in the test on HepG2.

Take `CCCn1c(Sc2ccc(C#N)c([N+](=O)[O-])c2)nnc1-c1ccc(OC)cc1`: the Inhibition in the test with Plasmodium falciparum [1] stood at 94%; in the test on Plasmodium falciparum [2] it was 95%; in the test on HepG2, 0%.

Turning to `O=C(O)C(F)(F)F.OC1CCCN(Cc2ccc(-c3cccc(-c4nc5cc(F)ccc5[nH]4)c3)cc2)C1` (stereo not given), the figures for the Inhibition with Plasmodium falciparum [1], in the test on Plasmodium falciparum [2] and in the test on HepG2 were 99%, 49% and 28%, respectively.

In the case of `COc1cccc(NC(=O)Nc2ccc(-c3oc(C(=O)NCC(c4ccccc4)N(C)C)cc3-c3ccncc3)cc2)c1.O=C(O)C(F)(F)F` (stereo not given), the Inhibition was 100% with Plasmodium falciparum [1], 99% with Plasmodium falciparum [2] and 6% in the test on HepG2.

(Values after ChEMBL document CHEMBL1157539, “Thousands of chemical starting points for antimalarial lead identification” (Nature, 2010).)
